Values joined by “and” are separate entries in the source; they are usually repeats but may differ in a detail not shown here. Identical values can stand only once. Compounds without any hit were thinned out: in the full panel of roughly 83,000, 20% have a hit.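 Cell lines were cultured in 96-well plates, exposed to a single compound concentration, and assessed for percent growth 48 hours later.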 Active and inactive are the calls of the source. The calls were made as follows: active = growth percent below 10; inactive = the rest.

Test systems include DU-145 prostate; K-562 leukemia; MALME-3M melanoma; MDA-MB-231 breast; RXF 393 renal; SF-268 CNS; SF-295 CNS; SF-539 CNS; UACC-257 melanoma; M14 melanoma.
Common to all, as to assay: NCI-60 one-dose screen, 48 h (100 = growth as untreated, 0 = no growth, -100 = all killed)
Settings in all cases: 10 µM unless noted

Regarding `CCN1C(=S)N(CC)C2C1NC(=S)N2/N=C/C=C/c1ccccc1` (stereo not given), the growth was 30.6% (inactive) in the assay on DU-145 prostate; 15.5% (inactive) in the assay on K-562 leukemia; 28% (inactive) in the assay with MALME-3M melanoma; 52.7% (inactive) with MDA-MB-231 breast; 2.31% (active) in the assay with RXF 393 renal; 55.6% (inactive) in the assay on SF-268 CNS. In addition, the growth in the assay with SF-295 CNS was 19.6% (inactive); in the assay on SF-539 CNS it was 11.4% (inactive); with UACC-257 melanoma, 41.7% (inactive); in the assay with M14 melanoma, 24.8% (inactive).

In the case of `C#CCOc1cccc(Nc2ncc3ncn(C4CCN(C(=O)CCl)C4)c3n2)c1` (stereo not given), the growth with DU-145 prostate was 84% [6.25 µM] (inactive); with K-562 leukemia, 5.61% [6.25 µM] (active); in the assay on MALME-3M melanoma, 14.3% [6.25 µM] (inactive); with MDA-MB-231 breast it was 2.24% [6.25 µM] (active); in the assay with RXF 393 renal, -51.9% [6.25 µM] (active); in the assay on SF-268 CNS it was 40.2% [6.25 µM] (inactive). In addition, the growth was 89% [6.25 µM] (inactive) in the assay on SF-295 CNS, 68.7% [6.25 µM] (inactive) with SF-539 CNS, 72.6% [6.25 µM] (inactive) with UACC-257 melanoma and 24% [6.25 µM] (inactive) in the assay with M14 melanoma.

Take `COc1ccc(Nc2nn3c(SCC(=O)c4ccc(C)cc4)nnc3s2)cc1`: the growth was 101% (inactive) in the assay with DU-145 prostate; 83.5% (inactive) in the assay on K-562 leukemia; 98.7% (inactive) in the assay with MALME-3M melanoma; 91.7% (inactive) in the assay on MDA-MB-231 breast; 97.1% (inactive) in the assay on RXF 393 renal; 100% (inactive) in the assay on SF-268 CNS. Besides, the growth in the assay on SF-295 CNS was 100% (inactive); in the assay on SF-539 CNS, 107% (inactive); with UACC-257 melanoma, 108% (inactive); in the assay with M14 melanoma, 99.2% (inactive).

With `COc1cc(OC)cc(-c2ccc(-c3ccc(C(=N)N)cn3)s2)c1`, the growth in the assay with DU-145 prostate was 66.3% (inactive); with K-562 leukemia, 0.742% (active); in the assay with MALME-3M melanoma, 99.5% (inactive); with MDA-MB-231 breast, 81.1% (inactive); in the assay on RXF 393 renal, 98.6% (inactive); with SF-268 CNS, 93.9% (inactive). Also, the growth in the assay with SF-295 CNS was 88.7% (inactive); in the assay with SF-539 CNS, 83.3% (inactive); in the assay on UACC-257 melanoma, 97.8% (inactive); in the assay on M14 melanoma, 95.7% (inactive).

For the molecule `O=C(c1ccc(Nc2nccc(NCCCNc3ccnc4cc(Cl)ccc34)n2)cc1)N1CCCCC1`, the growth is 39.1% (inactive) in the assay on DU-145 prostate; 18.8% (inactive) in the assay with K-562 leukemia; 17.2% (inactive) with MALME-3M melanoma; 36.2% (inactive) in the assay with MDA-MB-231 breast; 61% (inactive) in the assay with RXF 393 renal; 36.5% (inactive) with SF-268 CNS. Moreover, the growth in the assay on SF-295 CNS was 37.2% (inactive); in the assay with SF-539 CNS it was 35.5% (inactive); in the assay with UACC-257 melanoma it was 36.7% (inactive); with M14 melanoma it was 35% (inactive).

With `COc1ccc(C(=O)N/N=C/c2ccc(O)cc2O)cc1Nc1ccnc(C(F)(F)F)c1`, the growth in the assay on DU-145 prostate is 48.1% (inactive); with K-562 leukemia it was 26.6% (inactive); in the assay on MALME-3M melanoma it was 9.52% (active); with MDA-MB-231 breast it was 51.6% (inactive); in the assay on RXF 393 renal, 49% (inactive); with SF-268 CNS it was 49.9% (inactive). Besides, the growth in the assay on SF-295 CNS was 22.7% (inactive); with SF-539 CNS, 10.3% (inactive); with UACC-257 melanoma it was 33.1% (inactive); in the assay with M14 melanoma it was 2.43% (active).

Consider `NS(=O)(=O)OCC1OC(n2cnc3cncnc32)C(O)C1O` (stereo not given), for which the growth with DU-145 prostate was 13.2% [0.1 µM] (inactive); in the assay with K-562 leukemia, 9.29% [0.1 µM] (active) and 7.85% [0.1 µM] (active); in the assay on MALME-3M melanoma, 81.6% [0.1 µM] (inactive) and 50.7% [0.1 µM] (inactive); in the assay on MDA-MB-231 breast it was -25.1% [0.1 µM] (active) and -14.3% [0.1 µM] (active); in the assay on RXF 393 renal, 11.7% [0.1 µM] (inactive) and 1.25% [0.1 µM] (active); with SF-268 CNS, 9.46% [0.1 µM] (active) and 13.5% [0.1 µM] (inactive). The growth is 24% [0.1 µM] (inactive) in the assay with SF-295 CNS; -2.66% [0.1 µM] (active) and -4.82% [0.1 µM] (active) in the assay on SF-539 CNS; 60.8% [0.1 µM] (inactive) and 58.2% [0.1 µM] (inactive) with UACC-257 melanoma; 31.1% [0.1 µM] (inactive) and 16.6% [0.1 µM] (inactive) in the assay on M14 melanoma.

As to `COc1ccc(/C=C/C(=O)c2cc3c(N)c(C(=O)Nc4ccccc4)sc3nc2C)cc1`, the growth in the assay with DU-145 prostate is 10.9% (inactive); in the assay on K-562 leukemia, 14.7% (inactive); in the assay on MALME-3M melanoma, 58.1% (inactive); in the assay on MDA-MB-231 breast it was 13.3% (inactive); in the assay with RXF 393 renal, -19.2% (active); in the assay on SF-268 CNS it was 22.6% (inactive). Further, the growth with SF-295 CNS is 11.6% (inactive); in the assay on SF-539 CNS it was -27.3% (active); in the assay with UACC-257 melanoma, 69.5% (inactive); in the assay with M14 melanoma, 6.3% (active).

For `COc1cccc(NC(=O)c2sc3nc(C)c(C(O)c4ccccc4)cc3c2N)c1` (stereo not given), the growth in the assay with DU-145 prostate is 13.4% (inactive); in the assay on K-562 leukemia, 6.52% (active); in the assay on MALME-3M melanoma, 63.2% (inactive); in the assay on MDA-MB-231 breast, 9.72% (active); in the assay on RXF 393 renal it was 26.9% (inactive); in the assay on SF-268 CNS it was 38.5% (inactive). For the same molecule, the growth in the assay on SF-295 CNS is 19.2% (inactive); in the assay on SF-539 CNS, -5.58% (active); in the assay on UACC-257 melanoma it was 71.4% (inactive); in the assay with M14 melanoma, 13.9% (inactive).

As for `CC12CCC(C(=O)CC1=O)C2(C)C` (stereo not given), the growth was 110% (inactive) and 108% (inactive) in the assay on DU-145 prostate; 102% (inactive) and 84.9% (inactive) in the assay on K-562 leukemia; 105% (inactive) and 87.4% (inactive) with MALME-3M melanoma; 111% (inactive) and 105% (inactive) in the assay with MDA-MB-231 breast; 106% (inactive) in the assay on RXF 393 renal; 99.2% (inactive) and 100% (inactive) in the assay on SF-268 CNS. Further, the growth in the assay with SF-295 CNS is 100% (inactive); in the assay with SF-539 CNS, 107% (inactive) and 112% (inactive); with UACC-257 melanoma it was 103% (inactive) and 91.7% (inactive); with M14 melanoma it was 102% (inactive) and 101% (inactive).

As to `CCOC(=O)N(O)c1ccc(/C=C/c2ccccc2)cc1`, the growth was 65.7% (inactive) and 61.4% (inactive) in the assay on DU-145 prostate; 39.9% (inactive) and 40.3% (inactive) with K-562 leukemia; 96.6% (inactive) and 117% (inactive) in the assay on MALME-3M melanoma; 67.3% (inactive) and 54% (inactive) in the assay with MDA-MB-231 breast; 76.8% (inactive) and 69.1% (inactive) in the assay on RXF 393 renal; 86.3% (inactive) and 81.3% (inactive) with SF-268 CNS. Also, the growth in the assay on SF-295 CNS was 41.7% (inactive) and 11.4% (inactive); in the assay with SF-539 CNS, 96.5% (inactive) and 85.1% (inactive); with UACC-257 melanoma, -40.5% (active) and -36.8% (active); in the assay with M14 melanoma, 66.7% (inactive) and 58.8% (inactive).

Turning to `COc1cc(CO)cc2cc3ccccc3nc12`, the growth was 106% (inactive) in the assay with DU-145 prostate; 90.7% (inactive) in the assay with K-562 leukemia; 112% (inactive) in the assay on MALME-3M melanoma; 101% (inactive) in the assay on MDA-MB-231 breast; 115% (inactive) in the assay with RXF 393 renal; 100% (inactive) with SF-268 CNS. Further, the growth with SF-295 CNS is 102% (inactive); in the assay on SF-539 CNS, 102% (inactive); in the assay with UACC-257 melanoma, 105% (inactive); in the assay with M14 melanoma it was 105% (inactive).

For the origin of these results see PubChem BioAssay (NCI).
